Results reported in the supplement of paper PMC11732987, “Enantioselective OTUD7B fragment discovery through chemoproteomics screening and high-throughput optimisation” (Communications Chemistry, 2025).
Values without a mark were called inactive.

Assays:
Test in all cases: log2 ratio of Biotin-Ahx-Ub-VS probe labelling (fragment/DMSO); higher = less target engagement (more negative = stronger competition), active = hit call of the paper (q ≤ 0.05, log2 ratio ≤ -1)
Settings in all cases: compound concentration: 200 uM; treatment time: 3 h
USP19 = biological target: T1, USP19 (UniProt O94966)
T1 sequence (whole entry): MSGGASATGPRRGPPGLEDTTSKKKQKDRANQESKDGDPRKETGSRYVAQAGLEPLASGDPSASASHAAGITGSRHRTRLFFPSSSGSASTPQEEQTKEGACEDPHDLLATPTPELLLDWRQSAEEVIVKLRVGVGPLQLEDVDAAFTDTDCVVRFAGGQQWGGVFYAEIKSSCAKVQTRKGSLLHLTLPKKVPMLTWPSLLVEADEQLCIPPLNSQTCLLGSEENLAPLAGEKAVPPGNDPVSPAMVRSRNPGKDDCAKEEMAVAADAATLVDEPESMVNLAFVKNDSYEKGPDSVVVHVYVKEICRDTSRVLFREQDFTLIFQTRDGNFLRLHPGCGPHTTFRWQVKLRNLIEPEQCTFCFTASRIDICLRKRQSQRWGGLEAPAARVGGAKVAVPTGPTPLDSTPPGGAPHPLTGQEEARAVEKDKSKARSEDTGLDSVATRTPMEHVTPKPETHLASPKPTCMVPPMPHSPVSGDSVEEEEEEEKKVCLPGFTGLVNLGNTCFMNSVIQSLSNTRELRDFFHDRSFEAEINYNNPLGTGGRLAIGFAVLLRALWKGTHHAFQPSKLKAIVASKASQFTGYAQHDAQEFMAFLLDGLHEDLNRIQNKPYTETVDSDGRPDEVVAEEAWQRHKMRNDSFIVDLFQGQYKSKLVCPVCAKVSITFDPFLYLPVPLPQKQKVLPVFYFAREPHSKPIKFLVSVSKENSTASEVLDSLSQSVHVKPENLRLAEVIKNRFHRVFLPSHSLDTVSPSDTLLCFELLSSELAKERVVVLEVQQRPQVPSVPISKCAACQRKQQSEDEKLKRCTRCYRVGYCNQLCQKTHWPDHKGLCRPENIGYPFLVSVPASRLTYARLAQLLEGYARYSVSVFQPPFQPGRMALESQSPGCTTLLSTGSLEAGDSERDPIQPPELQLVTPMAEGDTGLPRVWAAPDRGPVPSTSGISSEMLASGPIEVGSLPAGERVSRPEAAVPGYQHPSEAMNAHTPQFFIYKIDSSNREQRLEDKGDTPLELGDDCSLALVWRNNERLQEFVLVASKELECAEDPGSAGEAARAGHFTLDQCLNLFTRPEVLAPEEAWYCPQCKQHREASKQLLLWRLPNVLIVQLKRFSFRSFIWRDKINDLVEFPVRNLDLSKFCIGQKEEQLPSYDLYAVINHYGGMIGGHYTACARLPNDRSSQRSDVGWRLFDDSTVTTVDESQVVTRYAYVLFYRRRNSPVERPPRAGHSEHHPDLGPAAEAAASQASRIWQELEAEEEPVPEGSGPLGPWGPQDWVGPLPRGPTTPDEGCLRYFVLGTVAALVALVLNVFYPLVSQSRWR
In short: (§1)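 In triplicate, 495 µg of HEK293T lysate per sample was incubated with fragment at 200 µM or vehicle for 3 h. Biotin-Ahx-Ub-VS was then added to 0.5 µM final for 1 h, and labelled DUBs were captured with NeutrAvidin, digested with LysC and trypsin, and measured by diaPASEF LC-MS/MS. Data are average log2 fragment/vehicle ratios by unpaired t-test from global-median-normalised Spectronaut label-free quantities, restricted to proteins with ≥2 unique peptides.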

USP22 = biological target: T2, USP22 (UniProt Q9UPT9)
T2 sequence (whole entry): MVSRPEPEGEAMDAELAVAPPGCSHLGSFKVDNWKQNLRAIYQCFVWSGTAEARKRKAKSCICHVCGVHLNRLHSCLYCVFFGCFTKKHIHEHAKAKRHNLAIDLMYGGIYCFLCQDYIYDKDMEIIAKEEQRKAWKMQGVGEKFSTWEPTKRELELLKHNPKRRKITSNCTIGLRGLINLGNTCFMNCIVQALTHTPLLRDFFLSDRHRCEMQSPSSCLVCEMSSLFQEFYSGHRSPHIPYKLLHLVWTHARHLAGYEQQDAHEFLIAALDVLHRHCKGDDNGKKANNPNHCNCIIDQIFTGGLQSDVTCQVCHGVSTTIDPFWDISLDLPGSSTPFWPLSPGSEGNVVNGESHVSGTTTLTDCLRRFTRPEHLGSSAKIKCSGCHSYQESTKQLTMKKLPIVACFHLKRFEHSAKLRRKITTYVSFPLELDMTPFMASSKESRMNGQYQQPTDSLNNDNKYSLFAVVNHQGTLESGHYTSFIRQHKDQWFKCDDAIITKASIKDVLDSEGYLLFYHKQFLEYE
In short: as §1

USP24 = USP24 (UniProt Q9UPU5)
In short: as §1

USP25 = biological target: T3, USP25 (UniProt Q9UHP3)
T3 sequence (whole entry): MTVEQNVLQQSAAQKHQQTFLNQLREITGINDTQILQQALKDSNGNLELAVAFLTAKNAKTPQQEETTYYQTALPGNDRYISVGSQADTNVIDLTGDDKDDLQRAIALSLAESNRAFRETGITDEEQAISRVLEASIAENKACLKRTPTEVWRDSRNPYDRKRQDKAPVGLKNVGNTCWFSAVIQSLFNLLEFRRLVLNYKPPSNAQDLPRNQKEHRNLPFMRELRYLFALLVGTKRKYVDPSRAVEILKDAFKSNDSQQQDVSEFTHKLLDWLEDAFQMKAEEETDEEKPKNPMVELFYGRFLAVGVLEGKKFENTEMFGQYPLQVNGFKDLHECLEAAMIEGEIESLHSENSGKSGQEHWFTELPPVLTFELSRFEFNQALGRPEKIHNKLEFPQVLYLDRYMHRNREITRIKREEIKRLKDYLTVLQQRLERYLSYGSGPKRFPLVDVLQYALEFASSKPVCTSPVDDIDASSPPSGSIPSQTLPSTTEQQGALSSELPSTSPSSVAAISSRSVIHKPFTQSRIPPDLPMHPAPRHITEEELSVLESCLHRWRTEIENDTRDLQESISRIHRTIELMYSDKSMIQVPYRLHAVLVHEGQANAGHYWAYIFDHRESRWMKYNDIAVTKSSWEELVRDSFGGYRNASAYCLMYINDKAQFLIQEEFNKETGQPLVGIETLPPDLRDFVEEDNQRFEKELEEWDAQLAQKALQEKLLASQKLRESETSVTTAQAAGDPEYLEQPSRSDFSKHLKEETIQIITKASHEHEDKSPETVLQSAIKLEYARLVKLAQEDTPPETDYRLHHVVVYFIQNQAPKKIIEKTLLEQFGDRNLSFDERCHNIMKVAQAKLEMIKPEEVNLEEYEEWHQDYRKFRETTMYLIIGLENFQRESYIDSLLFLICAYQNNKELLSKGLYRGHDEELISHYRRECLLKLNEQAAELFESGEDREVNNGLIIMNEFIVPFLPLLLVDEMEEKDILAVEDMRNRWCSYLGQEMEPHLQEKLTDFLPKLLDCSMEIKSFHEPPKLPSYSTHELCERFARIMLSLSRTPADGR
In short: as §1

USP28 = biological target: T4, USP28 (UniProt Q96RU2)
T4 sequence (whole entry): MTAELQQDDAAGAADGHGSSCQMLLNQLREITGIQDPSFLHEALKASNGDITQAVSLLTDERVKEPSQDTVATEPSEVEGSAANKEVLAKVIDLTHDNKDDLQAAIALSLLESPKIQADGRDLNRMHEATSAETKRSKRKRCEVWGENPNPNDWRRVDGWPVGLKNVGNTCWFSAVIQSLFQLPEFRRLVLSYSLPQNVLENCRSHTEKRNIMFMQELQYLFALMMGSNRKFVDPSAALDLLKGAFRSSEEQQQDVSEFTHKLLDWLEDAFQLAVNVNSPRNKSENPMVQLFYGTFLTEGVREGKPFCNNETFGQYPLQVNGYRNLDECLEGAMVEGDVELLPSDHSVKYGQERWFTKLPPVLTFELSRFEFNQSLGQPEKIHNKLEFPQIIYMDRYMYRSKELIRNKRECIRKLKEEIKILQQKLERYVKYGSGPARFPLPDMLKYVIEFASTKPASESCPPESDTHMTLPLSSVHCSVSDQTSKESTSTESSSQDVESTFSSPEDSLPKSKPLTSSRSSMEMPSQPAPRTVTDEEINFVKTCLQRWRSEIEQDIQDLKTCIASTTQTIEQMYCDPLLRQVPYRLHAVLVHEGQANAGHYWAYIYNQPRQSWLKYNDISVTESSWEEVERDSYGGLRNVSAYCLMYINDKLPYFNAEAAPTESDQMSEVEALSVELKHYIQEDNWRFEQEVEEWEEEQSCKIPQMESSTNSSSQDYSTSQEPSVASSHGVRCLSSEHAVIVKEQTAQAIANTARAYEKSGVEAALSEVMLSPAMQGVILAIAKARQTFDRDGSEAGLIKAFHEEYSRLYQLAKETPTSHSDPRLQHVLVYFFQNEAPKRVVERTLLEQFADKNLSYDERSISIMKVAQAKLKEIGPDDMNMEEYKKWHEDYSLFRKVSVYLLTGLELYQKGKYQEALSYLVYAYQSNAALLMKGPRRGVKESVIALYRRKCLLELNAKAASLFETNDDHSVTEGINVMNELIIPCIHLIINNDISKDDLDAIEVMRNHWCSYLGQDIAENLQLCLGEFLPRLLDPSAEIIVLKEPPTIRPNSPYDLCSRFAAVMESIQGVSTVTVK
In short: as §1

Sequence of USP24 (Q9UPU5 whole entry): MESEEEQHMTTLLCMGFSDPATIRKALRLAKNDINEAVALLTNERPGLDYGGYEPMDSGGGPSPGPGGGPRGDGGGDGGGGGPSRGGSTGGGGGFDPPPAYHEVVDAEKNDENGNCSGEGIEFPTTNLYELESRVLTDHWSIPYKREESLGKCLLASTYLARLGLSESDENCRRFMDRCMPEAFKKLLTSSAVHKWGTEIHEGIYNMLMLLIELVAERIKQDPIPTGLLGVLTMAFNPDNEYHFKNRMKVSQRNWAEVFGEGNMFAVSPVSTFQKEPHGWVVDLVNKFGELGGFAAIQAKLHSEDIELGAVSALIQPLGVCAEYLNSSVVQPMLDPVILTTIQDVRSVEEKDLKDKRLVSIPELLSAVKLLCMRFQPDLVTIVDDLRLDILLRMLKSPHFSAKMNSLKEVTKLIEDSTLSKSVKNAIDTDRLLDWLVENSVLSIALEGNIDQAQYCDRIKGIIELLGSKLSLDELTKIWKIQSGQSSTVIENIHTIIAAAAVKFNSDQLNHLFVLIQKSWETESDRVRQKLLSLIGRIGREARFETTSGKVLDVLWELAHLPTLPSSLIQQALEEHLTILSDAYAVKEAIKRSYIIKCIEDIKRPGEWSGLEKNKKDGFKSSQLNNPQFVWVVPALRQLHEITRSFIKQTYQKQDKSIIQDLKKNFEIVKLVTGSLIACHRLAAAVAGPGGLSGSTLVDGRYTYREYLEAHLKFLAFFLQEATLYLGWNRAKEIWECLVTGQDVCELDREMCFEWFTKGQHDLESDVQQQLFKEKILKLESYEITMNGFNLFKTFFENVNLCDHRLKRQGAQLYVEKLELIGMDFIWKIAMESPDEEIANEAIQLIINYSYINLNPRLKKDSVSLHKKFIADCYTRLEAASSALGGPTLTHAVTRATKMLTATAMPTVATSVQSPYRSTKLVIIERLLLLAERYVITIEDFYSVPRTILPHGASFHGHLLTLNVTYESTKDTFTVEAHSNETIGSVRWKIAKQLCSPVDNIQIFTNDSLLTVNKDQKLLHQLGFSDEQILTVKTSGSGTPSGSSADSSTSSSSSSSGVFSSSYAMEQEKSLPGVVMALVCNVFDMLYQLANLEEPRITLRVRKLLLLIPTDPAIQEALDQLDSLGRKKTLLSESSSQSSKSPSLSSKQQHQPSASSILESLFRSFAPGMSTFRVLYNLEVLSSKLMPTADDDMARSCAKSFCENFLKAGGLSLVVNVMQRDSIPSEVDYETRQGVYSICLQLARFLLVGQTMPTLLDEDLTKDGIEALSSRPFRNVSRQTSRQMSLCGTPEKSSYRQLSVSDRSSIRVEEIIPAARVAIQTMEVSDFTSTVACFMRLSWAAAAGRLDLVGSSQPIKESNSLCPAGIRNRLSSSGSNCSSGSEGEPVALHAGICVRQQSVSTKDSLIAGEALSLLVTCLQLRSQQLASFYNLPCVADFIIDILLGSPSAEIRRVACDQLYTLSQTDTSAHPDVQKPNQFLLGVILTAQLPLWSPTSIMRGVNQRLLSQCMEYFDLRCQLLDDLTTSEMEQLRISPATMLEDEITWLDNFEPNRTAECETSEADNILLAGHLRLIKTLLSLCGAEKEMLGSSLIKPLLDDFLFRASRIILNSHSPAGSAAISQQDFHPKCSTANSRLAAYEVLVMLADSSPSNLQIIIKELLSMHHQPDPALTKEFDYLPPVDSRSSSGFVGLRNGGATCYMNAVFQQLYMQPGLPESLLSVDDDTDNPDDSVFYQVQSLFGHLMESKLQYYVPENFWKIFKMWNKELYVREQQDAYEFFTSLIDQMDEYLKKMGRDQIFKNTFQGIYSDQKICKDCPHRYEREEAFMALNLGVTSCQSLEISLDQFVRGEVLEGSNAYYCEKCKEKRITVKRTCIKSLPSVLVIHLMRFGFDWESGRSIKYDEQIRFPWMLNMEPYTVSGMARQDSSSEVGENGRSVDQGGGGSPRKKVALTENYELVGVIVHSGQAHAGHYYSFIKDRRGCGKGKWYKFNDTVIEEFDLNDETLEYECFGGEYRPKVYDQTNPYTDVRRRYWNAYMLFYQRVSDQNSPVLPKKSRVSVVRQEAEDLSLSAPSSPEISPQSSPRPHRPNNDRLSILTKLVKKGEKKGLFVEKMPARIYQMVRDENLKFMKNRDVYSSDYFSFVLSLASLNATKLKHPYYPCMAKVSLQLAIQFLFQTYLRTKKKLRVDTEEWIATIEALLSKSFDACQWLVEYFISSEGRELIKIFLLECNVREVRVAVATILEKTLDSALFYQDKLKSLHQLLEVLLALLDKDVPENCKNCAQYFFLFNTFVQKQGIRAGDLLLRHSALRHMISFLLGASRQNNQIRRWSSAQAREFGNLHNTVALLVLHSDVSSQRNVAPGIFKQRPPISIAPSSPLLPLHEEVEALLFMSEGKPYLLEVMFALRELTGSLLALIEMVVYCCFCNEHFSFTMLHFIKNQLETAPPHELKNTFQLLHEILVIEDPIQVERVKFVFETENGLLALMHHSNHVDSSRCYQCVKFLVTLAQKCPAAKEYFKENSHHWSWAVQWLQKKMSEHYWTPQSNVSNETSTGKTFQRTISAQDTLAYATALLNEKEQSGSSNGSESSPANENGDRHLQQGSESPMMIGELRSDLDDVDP

In the case of `O=C(CCl)Nc1cc(Cl)ccc1-n1cncn1`, the “log2 ratio of Biotin-Ahx-Ub-VS probe labelling” value (from here on “log2 ratio”) (USP19) is reported as -0.987, the “log2 ratio” value (USP22) is reported as -0.15 and the “log2 ratio” value (USP24) is reported as -1.34 (active). The “log2 ratio” value (USP25) was -1.65 (active) and the “log2 ratio” value (USP28) was -2.34 (active).
